# Measured values from PubChem BioAssay AID1259343 (VanderVen Lab, College of Veterinary Medicine, Cornell …, 2017).
# Hit rate of the full screen: of about 6,200 compounds, about 2,900 (47%) were called active. So high a share suggests a set chosen from earlier hits. The list shows a part of the results. Values without a mark were called inactive. Rule as the data show it: active = inhibition above about 50%; inactive = the rest.
# Experiment: Mycobacterium tuberculosis growth inhibition, primary screen (AID 1259343)
# Conditions: inhibition: at 10 µM, active compounds read high; outcome: 10 uM
row,SMILES,inhibition
1,CCOP1(=S)C(=C2N(C)c3ccccc3C2(C)C)C=NN1c1ccccc1 (configuration not stated),27.1%
2,COc1ccc(C(N)c2csc(Nc3ccc(C(F)(F)F)cn3)n2)cc1 (configuration not stated),86.2% (active)
3,COCC(=O)N1CCC(C(=O)Nc2cccc(-c3cccc(Cl)c3)c2)CC1,inactive
4,O=[N+]([O-])c1ccc(NN=CC2CCCCC2)cc1,97.8% (active)
5,Cc1ccc(-c2nnc(-c3ccccc3N)[nH]c2=O)cc1C,49.2%
6,Cc1nc(C)c(Cc2ccccc2Cl)c(N2CCN(C(=O)c3cccc(Br)c3)CC2)n1,29.3%
7,Cc1sc2nc[nH]c(=S)c2c1C,88.8% (active)
8,O=S(=O)(Nc1ccc(Cl)cc1F)c1ccc(Br)cc1Cl,71% (active)
9,CCOc1ccccc1NC(=O)N1CCN(CCCOC(c2ccc(Cl)cc2)c2ccc(Cl)cc2)CC1,16.6%
10,O=C1CC(c2ccc(O)cc2)Oc2ccccc21 (configuration not stated),72.9% (active)
11,O=C(CCl)N1CCCc2cc([N+](=O)[O-])ccc21,102% (active)
12,COc1ccc(-c2nc(C=CC(=O)N3CCCC4CCCCC43)cs2)cc1 (configuration not stated),62.1% (active)
13,CN(Cc1ccco1)C(=O)c1sc2cc(F)ccc2c1Cl,20.1%
14,COc1ccc(-c2cc3nc(C)cc(NC(C)c4ccccc4)n3n2)cc1OC (configuration not stated),26.1%
15,OC(c1cc(F)cc(Cl)c1)c1ncc(-c2ccc3ccccc3c2)[nH]1 (configuration not stated),73.4% (active)
16,CC(C)(CNC(=O)Nc1nc2c(s1)CCCC2)c1cccs1,1.49%
17,Cc1cc(O)c(CN2CCOCC2)c2c1C(=O)/C(=C/c1cc3cc(Br)ccc3o1)O2,45.4%
18,Cc1cc(NC(=O)c2ccccc2C)n(-c2nc(C)c(C)c(=O)[nH]2)n1,-21.7%
19,COc1cc2c(cc1O)C(SC)=NC(C)(C)C2,55.5% (active)
20,NC(COCc1ccccc1)c1csc(Nc2nncc3ccccc23)n1 (configuration not stated),71% (active)
21,Cc1ccc(Nc2nc(-c3ccccc3)nc(Cl)c2N)cc1,45.9%
22,O=C(Nc1ccc(OCC(F)(F)F)cc1)c1cnccn1,25.9%

row,SMILES,inhibition
1,O=S(=O)(Nc1cc2c(cc1Cl)OCO2)c1ccc(Cl)s1,101% (active)
2,CC(C(=O)Nc1ccccc1Cl)N1CCCC1c1ccsc1 (configuration not stated),3.58%
3,c1ccc2c(CCNc3ccc(Nc4ccncc4)cc3)c[nH]c2c1,72.8% (active)
4,COc1ccc(OCCCCOc2ccccc2[N+](=O)[O-])cc1,76.2% (active)
5,Cc1nc2ccc(N)cc2s1,94.6% (active)
6,Cc1noc(-c2cc(Br)cc(Br)c2O)n1,101% (active)
7,CC(C)c1noc(-c2ccc(NC(=O)N3CCCC3)cc2)n1,73.4% (active)
8,O=C(O)/C=C/C=C/c1ccccc1,38.2%
9,O=C(C1c2ccccc2Oc2ccccc21)N(C(=O)N1CCCCC1)c1ccccc1,3.02%
10,Cc1cc(=O)[nH]c(-n2nc(C3CC3)cc2NC(=O)C(C)(C)Oc2ccc(Cl)cc2)n1,98.2% (active)
11,Cc1cc(C)c(C)c(C(=O)/C=C/C(=O)O)c1C,85.5% (active)
12,CCC(=O)c1ccc(-c2ccc(Br)cc2F)cc1,29%
13,CCCNc1ncnc2c1c(-c1ccccc1)cn2-c1ccccc1,95.8% (active)
14,O=[N+]([O-])c1ccc(C=NNc2ccnc3cc(Cl)ccc23)o1,99.4% (active)
15,Cc1cc(Br)ccc1NCC(=O)N1CCCCC1,95.6% (active)
16,CCc1ccc(C(O)c2ncc(-c3ccc(C)cc3)[nH]2)cc1 (configuration not stated),1.21%
17,O=S(=O)(Nc1nc2ccccc2nc1Nc1ccc2c(c1)OCO2)c1cccc2nsnc12,-10.2%
18,O=C(C=Cc1ccc2c(c1)OCO2)c1ccc(Br)cc1,-39.3%
19,COc1ccc(-c2c(C)nn3c(NCCc4ccccc4)cc(C)nc23)cc1OC,65.5% (active)
20,COc1ccc(-n2ccnc(SCc3ccc(F)cc3)c2=O)cc1,76.6% (active)
21,O=C1c2ccccc2C(=O)c2c1oc1c3c(ccc21)OCN(C1CCCC1)C3,99.5% (active)
22,O=C(c1cc(COc2ccc3c(c2)CCCC3)on1)N1CCCN(c2ncccn2)CC1,71.4% (active)

row,SMILES,inhibition
1,O=C(CSC1=NS(=O)(=O)c2ccccc2N1)Nc1ccccc1,31.9%
2,CC(c1ccccc1)N1CCN(c2ccc([N+](=O)[O-])cc2)CC1 (configuration not stated),56.5% (active)
3,CC1=CC(=NNc2nc3ccccc3[nH]2)CC(C)(C)C1,24.5%
4,CCOc1ccc(NC(=O)c2ccc(Br)s2)cc1,8.86%
5,O=C(CNc1ccc2c(c1)OC(F)(F)O2)N1CCc2sccc2C1,-40%
6,COC(=O)c1c(C)oc2ccc(OCC(=O)c3ccc(F)cc3)cc12,87.5% (active)
7,O=c1ccc(-c2ccc(Cl)cc2)nn1Cc1ccccc1F,70.5% (active)
8,Cc1[nH]c(=S)sc1CC(=O)Nc1cccc(OCc2ccc(F)cc2)c1,38.9%
9,CC(NCc1cn[nH]c1-c1ccc(-c2ccccc2)cc1)c1ccc(F)cc1 (configuration not stated),83.9% (active)
10,Cc1cc(-c2nc3c(C)cccc3o2)ccc1NC(=O)C(C)C,58.5% (active)
11,CCc1cc(=O)[nH]c(-n2nc(C)cc2NC(=O)c2cccs2)n1,-29.6%
12,Nc1ncc(Cc2ccc(F)c(Cl)c2)s1,-17.6%
13,Cc1ncc(-c2ccc(NC(=O)C3CC3C)cc2)o1 (configuration not stated),94.6% (active)
14,O=[N+]([O-])c1ccccc1NN=C1CCCCc2ccccc21,5.1%
15,COc1ccc(CC(N)c2csc(Nc3cccc(OC)n3)n2)cc1 (configuration not stated),85.1% (active)
16,N#Cc1cccc(NCc2c(F)cccc2Cl)c1,30.2%
17,CCOC(=O)COc1ccc(C)cc1C(=O)c1cnc2c(c1)COc1ccccc1-2,61.1% (active)
18,COc1ccc(/C=C2\C=C(c3ccccc3)N(c3ccc4ccccc4c3)C2=O)cc1,74.9% (active)
19,c1ccc(-c2nc3c(ccc4ccccc43)[nH]2)nc1,96.1% (active)
20,O=C(O)c1sc2cc(Cl)cc(Cl)c2c1Cl,92.8% (active)
21,CCC(C)(C)c1ccc(Oc2ccc(N)cc2)cc1,21.9%
22,CC(C)c1cc(=O)[nH]c(-n2nc(-c3cccs3)cc2NC(=O)c2cccs2)n1,99.1% (active)

row,SMILES,inhibition
1,CC1Oc2ccccc2OC1C(=O)NCCOc1ccc2ccccc2c1 (configuration not stated),29.2%
2,CN(C)S(=O)(=O)n1cc(/C=C/c2nc(N)nc(-c3ccccc3O)n2)c2ccccc21,13.7%
3,CN(C)c1ccc(C=NC2=NN(c3ccccc3)CC2)cc1,90.3% (active)
4,c1cc(NC2CCCCCC2)c2cccnc2c1,9.23%
5,O=C(CSCCO)Nc1ccc(Cl)c(Br)c1,93.2% (active)
6,Cc1oc(C)c(C(=O)NC2(c3ccccc3)CCC2)c1Br,20.5%
7,COc1cccc(CC2(CO)CCCN(C(=O)CCCc3ccc(Cl)cc3)C2)c1 (configuration not stated),20.4%
8,COC(=O)C1=C(NC(=O)c2cccs2)CCS1,-17.8%
9,Fc1cccc(-c2cnnc(N[C@@H]3C[C@H]3c3ccccc3)n2)c1,19.2%
10,CCCCc1nc2sc3c(NCCN4CCOCC4)ncnc3c2c2c1COC(C)(C)C2,71.5% (active)
11,COc1ccc(-c2coc3cc(O)cc(O)c3c2=O)cc1,88.5% (active)
12,CSc1nc2c(c(=O)n(C)c(=O)n2C)n1CCCc1ccccc1,28.2%
13,CCOc1ccc(N2C(=O)C3N=NN(Cc4cc(C)ccc4C)C3C2=O)cc1 (configuration not stated),61.5% (active)
14,CCOC(=O)NC(O)C(F)(F)C(F)(F)C(F)(F)C(F)(F)C(F)(F)C(F)F (configuration not stated),27.7%
15,COc1ccc(NC(=O)C2Cc3ccc(C)cc3S2)cc1 (configuration not stated),21.4%
16,COc1ccc(O)c(C=Nc2ccc3c(c2)OCO3)c1,65.5% (active)
17,Cc1ccc(CS(=O)(=O)Cc2csc(CCC(C)C)n2)cc1,96% (active)
18,Cc1ccc(N=Nc2cn[nH]c2C)cc1,-8.23%
19,O=C(c1ccc(Cl)cc1)C1CCCN(Cc2cccc3cnccc23)C1 (configuration not stated),-4.04%
20,CCc1csc(Cn2cc(C(C)c3ccccc3)nn2)n1 (configuration not stated),-13.5%
21,CC(C)Oc1cccc(C(=O)C2CCCN(C(=O)/C=C/c3cccs3)C2)c1 (configuration not stated),-2.95%
22,O=C(/C=C/c1ccc(-c2cccc([N+](=O)[O-])c2)o1)N1CCCCC1,80.3% (active)

row,SMILES,inhibition
1,NC(=S)Nc1nc2ccccc2s1,89.5% (active)
2,COc1ccc2c(c1)CCC1C2CC[C@@]2(C)C1CC[C@@H]2O (some centres not stated),46%
3,Cc1ccc(C(=O)Nc2ccc(OCC#N)cc2)cc1C,22%
4,O=C(CSc1ccc2nc(-c3ccccc3)cn2n1)c1ccccc1,65.7% (active)
5,CN(Cc1nc(-c2cccs2)no1)CC1Cc2ccccc2O1 (configuration not stated),inactive
6,O=C(c1ccc(Cl)cc1Cl)N1CCCC(OCc2ccccc2Cl)C1 (configuration not stated),20.5%
7,COc1ccccc1-c1noc(CSc2nc3ccccc3o2)n1,89.1% (active)
8,COc1ccc(S(=O)(=O)Oc2cccc(CNCc3ccc(F)cc3)c2)cc1,30.6%
9,Cn1nc(C(=O)Nc2ccc(-c3nccs3)cc2)ccc1=O,85.9% (active)
10,CNc1ncc(CN(C)c2nccc(CCC(F)(F)F)n2)cn1,55.3% (active)
11,CN(Cc1cccc(F)c1)C(=O)c1ccc(NC(=O)C2CC2)s1,-11.3%
12,Cc1ccccc1-c1noc(-c2cccc(NC(=O)CCN3CCCO3)c2)n1,19.4%
13,O=C(Nc1ccsc1C(=O)O)c1ccc(Br)cc1,82.5% (active)
14,Oc1c(Cl)cc(Cl)cc1C1=NNC(c2ccccc2F)C1 (configuration not stated),38.9%
15,Cc1cc2oc(NC(=O)c3ccc(=O)n(C)c3)nc2c(C)c1Cl,-2.23%
16,O=c1c2c(nc3c(-c4cccc5ccccc45)c[nH]n13)CCC2,88.6% (active)
17,CCCc1oc2cc(O)ccc2c(=O)c1Oc1ccccc1,80.2% (active)
18,FC(F)Oc1ccc(C2=NNC(=NC3CC3)SC2)cc1,18.9%
19,N#Cc1ncn(Cc2nc3scc(-c4ccc(Br)cc4)c3c(=O)[nH]2)n1,50.4% (active)
